Activity calls are given as the source filed them. Unless noted, how the calls were made is not given here.
Assays:
[1] = resazurin metabolic signal in HepG2 cells – cell-based, resazurin fluorescence, 24 h, PK04 Diversity Set, profiling panel (AID 1172); details: HepG2 viability, higher = more signal
[2] = budding yeast growth changes without added modifier – OD600, strain BY4716, 24 h, basal condition, primary screen (AID 1173); details: S. cerevisiae BY4716 growth, OD600, 24 h; higher = more signal, called active from +8 up or from −8 down
[3] = viability profiling in MM1S myeloma cells – cell-based, resazurin fluorescence, basal, 24 h, PK04 Diversity Set, profiling panel (AID 1174); details: higher = more signal, called active from +8 up or from −8 down;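 further: MM1S multiple myeloma cell line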
[4] = biological target: Dihydroorotate dehydrogenase (quinone), mitochondrial (Plasmodium falciparum (isolate 3D7)) (UniProt Q08210); test: inhibition of P. falciparum DHODH – biochemical, C-terminal His tag, absorbance 600 nm, primary screen (AID 1175); details: PfDHODH enzyme, DCIP absorbance 600 nm; higher = more signal, called active from +8 up or from −8 down;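 further: recombinant parasite enzyme with a five histidine tag at its C terminus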
Dihydroorotate dehydrogenase (quinone), mitochondrial (Plasmodium falciparum (isolate 3D7)), sequence (Q08210 whole entry, looked up): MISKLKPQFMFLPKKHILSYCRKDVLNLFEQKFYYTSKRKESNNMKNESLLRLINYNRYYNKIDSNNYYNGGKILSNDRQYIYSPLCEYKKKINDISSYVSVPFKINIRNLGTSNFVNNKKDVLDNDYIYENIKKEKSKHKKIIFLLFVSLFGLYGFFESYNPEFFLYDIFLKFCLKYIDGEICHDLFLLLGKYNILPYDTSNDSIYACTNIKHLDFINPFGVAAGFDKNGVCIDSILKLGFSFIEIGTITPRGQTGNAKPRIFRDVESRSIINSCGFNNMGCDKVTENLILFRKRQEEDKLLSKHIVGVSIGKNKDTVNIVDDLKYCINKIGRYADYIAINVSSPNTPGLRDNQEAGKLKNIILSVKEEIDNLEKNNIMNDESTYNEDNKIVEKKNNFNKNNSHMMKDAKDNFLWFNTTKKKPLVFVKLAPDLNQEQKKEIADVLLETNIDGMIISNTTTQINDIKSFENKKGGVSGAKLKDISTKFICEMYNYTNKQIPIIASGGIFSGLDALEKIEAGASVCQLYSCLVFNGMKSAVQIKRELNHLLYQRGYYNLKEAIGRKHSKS

[5] = inhibition of PAO1 biofilm formation – strain PAO1, LB-PBS medium, absorbance 600 nm, primary screen (AID 1176); details: P. aeruginosa PAO1 growth/biofilm, A600, 12 h; higher = more signal
[6] = growth modulation of vineyard yeast isolate – strain RM11-1a, OD600, basal, 24 h, primary screen (AID 1177);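 further: cultures grown under basal conditions with no added stressor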; details: S. cerevisiae RM11-1a growth, OD600, 24 h; higher = more signal, called active from +8 up or from −8 down
[7] = growth of efflux-deficient E. coli DRC39 – strain DRC39, OD650, 24 h, E. coli filamentation inducers, primary screen (AID 1178);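 further: growth measured as culture turbidity by optical density at 650 nm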; details: E. coli DRC39 acrAB, higher = more signal, called active from +8 up or from −8 down
[8] = growth of efflux-deficient E. coli DRC39 – strain DRC39, OD650, 48 h, E. coli filamentation inducers, primary screen (AID 1179);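 further: screen aims at cell division blockers that make cells filament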; details: E. coli DRC39 delta-acrAB growth, higher = more signal, called active from +8 up or from −8 down
[9] = viability profiling in RPMI8226 myeloma cells – cell-based, resazurin fluorescence, basal, 24 h, PK04 Diversity Set, profiling panel (AID 1180); details: higher = more signal;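 further: RPMI8826 multiple myeloma cell line at 5000 cells per well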
[10] = biological target: E3 ubiquitin-protein ligase XIAP (Homo sapiens) (UniProt P98170); test: small molecules binding XIAP protein – biophysical, small-molecule microarray, fluorescence 635 nm, primary screen (AID 1181); details: higher = more signal;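 further: score merges 667 nm emission and signal to noise over triplicate slides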
E3 ubiquitin-protein ligase XIAP (Homo sapiens), sequence (P98170 whole entry, looked up, the tested form may be a part): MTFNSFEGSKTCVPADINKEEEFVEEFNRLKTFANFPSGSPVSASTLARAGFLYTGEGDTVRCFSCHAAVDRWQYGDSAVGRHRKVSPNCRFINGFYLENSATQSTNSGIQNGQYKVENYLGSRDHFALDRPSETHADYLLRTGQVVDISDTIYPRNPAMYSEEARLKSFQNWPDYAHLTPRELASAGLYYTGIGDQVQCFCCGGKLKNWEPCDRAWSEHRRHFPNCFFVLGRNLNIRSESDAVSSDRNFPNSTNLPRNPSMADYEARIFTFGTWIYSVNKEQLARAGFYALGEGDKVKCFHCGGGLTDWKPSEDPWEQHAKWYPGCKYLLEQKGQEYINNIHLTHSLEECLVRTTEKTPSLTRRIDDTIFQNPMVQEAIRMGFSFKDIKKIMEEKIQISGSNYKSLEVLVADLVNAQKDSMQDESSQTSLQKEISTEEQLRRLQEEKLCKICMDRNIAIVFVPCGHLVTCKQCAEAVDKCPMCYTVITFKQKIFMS

[11] = test system: XIP peptide (Xip251-270) binding; test: XIP fragment 251-270 binding compounds – biochemical, small-molecule microarray, fluorescence 635/667 nm, 0.1 µg/mL protein, primary screen (AID 1182); details: fluorescent protein binding, 635 nm, higher = more signal, called active from +8 up or from −8 down
XIP peptide (Xip251-270) = test: compounds binding XIP fragment 251-270 – biochemical, small-molecule microarray, fluorescence 635/667 nm, 0.5 µg/mL protein, primary screen (AID 1183); details: fluorescence 635 nm, higher = more signal
[12] = blood-stage malaria parasite viability loss – strain 3D7, DAPI fluorescence, 100 nL, primary screen (AID 1184);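 further: parasites grown inside human red blood cells in medium with human serum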; details: P. falciparum 3D7 growth, 3 d, higher = more signal
[13] = biological target: Homeobox protein Hox-A13 (Mus musculus) (UniProt Q62424); test: disruptors of Hoxa13 oligonucleotide interaction – biochemical, fluorescence polarization, labeled oligonucleotide, primary screen (AID 1185); details: Hoxa13:DNA binding, 15 min, higher = more signal, called active from +8 up or from −8 down
Homeobox protein Hox-A13 (Mus musculus), sequence (Q62424 whole entry, looked up): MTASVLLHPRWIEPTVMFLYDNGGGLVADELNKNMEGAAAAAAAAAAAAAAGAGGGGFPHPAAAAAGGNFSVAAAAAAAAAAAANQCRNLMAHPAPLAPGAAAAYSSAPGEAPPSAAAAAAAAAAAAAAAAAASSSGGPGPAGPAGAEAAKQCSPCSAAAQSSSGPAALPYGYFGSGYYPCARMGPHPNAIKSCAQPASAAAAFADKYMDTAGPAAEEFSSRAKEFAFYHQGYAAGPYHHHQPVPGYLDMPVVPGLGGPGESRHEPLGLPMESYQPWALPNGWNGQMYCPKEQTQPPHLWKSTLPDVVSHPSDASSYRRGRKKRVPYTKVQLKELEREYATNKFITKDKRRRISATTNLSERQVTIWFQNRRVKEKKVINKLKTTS

[14] = blockers of DNA damage checkpoint Chk1 activation – imaging, HeLa, hydroxyurea, phospho-Chk1 antibody, percent positive cells, primary screen (AID 1186); details: hydroxyurea-induced phospho-Chk1 immunofluorescence imaging, higher = more signal
[15] = blockers of DNA damage checkpoint Chk1 activation – imaging, HeLa, hydroxyurea, phospho-Chk1 nuclear intensity, primary screen (AID 1187); details: hydroxyurea-induced phospho-Chk1 immunofluorescence imaging, higher = more signal

## C=CCC(OC(C)=O)[C@@H]1[C@@H](N(Cc2cccc3ccccc23)C(=O)c2ccc(C)cc2)c2cc(OCCCO)ccc2N1C(=O)c1ccc2ccccc2c1 (stereo partly specified)
[1]
  z-score: 0.924
[2]
  z-score: -0.0786 (inactive)
[3]
  z-score: 1.27 (inactive)
[4]
  composite z-score: -1.86 (inactive)
[5]
  z-score: 0.101 (inactive)
[6]
  z-score: -1.7 (inactive)
[7]
  z-score: 1.24 (inactive)
[8]
  z-score: 1.8 (inactive)
[9]
  z-score: 1.04
[10]
  composite z-score: -0.152
[11]
  composite z-score: 0.591 (inactive)
XIP peptide (Xip251-270)
  composite z-score: 0.52
[12]
  z-score: -2.2
[13]
  z-score: -0.0802 (inactive)
[14]
  z-score: -0.995 (inactive)
[15]
  z-score: -0.761 (inactive)

## CC(C)C[C@@H]1NC(=O)[C@@H]2C[C@H](C(=O)NCc3ccc(F)cc3)[C@H](c3ccc(O)cc3)N2C1=O
[1]
  z-score: -1.5
[2]
  z-score: 0.0288 (inactive)
[3]
  z-score: 0.429 (inactive)
[4]
  composite z-score: -1.36 (inactive)
[5]
  z-score: 0.891 (inactive)
[6]
  z-score: -0.647 (inactive)
[7]
  z-score: -0.52 (inactive)
[8]
  z-score: -1.2 (inactive)
[9]
  z-score: 0.734
[10]
  composite z-score: 0.222
[11]
  composite z-score: 0.8 (inactive)
XIP peptide (Xip251-270)
  composite z-score: 0.655
[12]
  z-score: -0.395
[13]
  z-score: -1.41 (inactive)
[14]
  z-score: 0.13 (inactive)
[15]
  z-score: 0.0555 (inactive)

## O=C1c2ccccc2[C@](Cc2ccccc2I)(C(=O)NC2CC2)[C@H](c2ccc(CO)cc2)N1Cc1ccccc1Cl
[1]
  z-score: 0.197
[2]
  z-score: 0.504 (inactive)
[3]
  z-score: -0.405 (inactive)
[4]
  composite z-score: 0.37 (inactive)
[5]
  z-score: 0.925 (inactive)
[6]
  z-score: 1.9 (inactive)
[7]
  z-score: 0.258 (inactive)
[8]
  z-score: -0.507 (inactive)
[9]
  z-score: -0.506
[10]
  composite z-score: 0.0432
[11]
  composite z-score: 1.33 (inactive)
XIP peptide (Xip251-270)
  composite z-score: -0.154
[12]
  z-score: -1.03
[13]
  z-score: -4.21 (inactive)
[14]
  z-score: 0.129 (inactive)
[15]
  z-score: -0.341 (inactive)

## C[N+](C)(C)CCCCCCNC(=O)[C@@H]1C[C@@H]2C(=O)NCC(=O)N2[C@@H]1c1cccc(OCCO)c1
[1]
  z-score: 0.597
[2]
  z-score: -1.33 (inactive)
[3]
  z-score: 1.26 (inactive)
[4]
  composite z-score: -2.3 (inactive)
[5]
  z-score: 3.7 (inactive)
[6]
  z-score: -0.257 (inactive)
[7]
  z-score: -0.858 (inactive)
[8]
  z-score: -0.765 (inactive)
[9]
  z-score: 0.343
[10]
  composite z-score: 0.0192
[11]
  composite z-score: 0.525 (inactive)
XIP peptide (Xip251-270)
  composite z-score: 0.421
[12]
  z-score: -0.848
[13]
  z-score: -4.4 (inactive)
[14]
  z-score: -0.177 (inactive)
[15]
  z-score: -0.261 (inactive)

## COC(=O)[C@]1(Cc2ccccc2CN=[N+]=[N-])N=C(c2ccc(OCCCO)cc2)O[C@@H]1c1ccccc1CN=[N+]=[N-]
[1]
  z-score: -1.27
[2]
  z-score: 0.803 (inactive)
[3]
  z-score: -3.36 (inactive)
[4]
  composite z-score: 1.36 (inactive)
[5]
  z-score: 3.93 (inactive)
[6]
  z-score: 2.92 (inactive)
[7]
  z-score: 2.1 (inactive)
[8]
  z-score: 1.6 (inactive)
[9]
  z-score: -4.23
[10]
  composite z-score: -0.0025
[11]
  composite z-score: 0.319 (inactive)
XIP peptide (Xip251-270)
  composite z-score: 0.728
[12]
  z-score: -2.27
[13]
  z-score: 0.13 (inactive)
[14]
  z-score: -0.716 (inactive)
[15]
  z-score: -0.601 (inactive)

## CCCCC(=C=CC[C@H](O)c1ccccc1OCCO)C[C@H](O)c1ccccn1
[1]
  z-score: 0.973
[2]
  z-score: -1.8 (inactive)
[3]
  z-score: 0.843 (inactive)
[4]
  composite z-score: -1.36 (inactive)
[5]
  z-score: 0.0235 (inactive)
[6]
  z-score: 0.0401 (inactive)
[7]
  z-score: 0.917 (inactive)
[8]
  z-score: 0.726 (inactive)
[9]
  z-score: 1.13
[10]
  composite z-score: 0.104
[11]
  composite z-score: 0.418 (inactive)
XIP peptide (Xip251-270)
  composite z-score: 0.318
[12]
  z-score: -0.966
[13]
  z-score: -3.35 (inactive)
[14]
  z-score: 0.305 (inactive)
[15]
  z-score: 0.113 (inactive)

From PubChem BioAssay
